Holding throughout (assay): DAPPL (digital affinity profiling via proximity ligation, sequencing); 10 mM Tris-HCl pH 7.5, 50 mM NaCl, 1 mM DTT, 4% glycerol, room temperature, 30 min; GST-TFs on glutathione beads, 16-mer random dsDNA library, 0.1% formaldehyde crosslink after washing; high values mean tight binding
In one assay the target is T1, FEV (Homo sapiens, UniProt Q99581 1-238).
T1 sequence: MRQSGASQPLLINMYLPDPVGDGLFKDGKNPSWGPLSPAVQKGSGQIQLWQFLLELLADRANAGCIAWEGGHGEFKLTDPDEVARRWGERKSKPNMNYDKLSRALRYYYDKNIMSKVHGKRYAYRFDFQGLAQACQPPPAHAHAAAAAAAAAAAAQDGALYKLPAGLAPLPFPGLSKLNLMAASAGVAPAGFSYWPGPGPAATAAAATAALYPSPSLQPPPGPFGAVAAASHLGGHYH
The settings on record: protein: recombinant; tags: N-terminal GST; dsDNA, one strand shown. A digest of the protocol:
(§1)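 Human transcription factors fused to GST were expressed in yeast, captured on glutathione beads, given DNA barcodes and pooled with a GST-only negative control. Pools were incubated with 200 nmole of a 16-mer random double-stranded DNA library in Tris/NaCl/DTT/glycerol buffer at room temperature for 30 min. They were then washed, crosslinked with 0.1% formaldehyde, proximity-ligated (BsaI/T4 ligase, 1 h, 37 °C), PCR-amplified and sequenced on an Illumina NextSeq500. Binding signal is each 6-mer's read frequency for a factor divided by its frequency for the GST control.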

The next assay addresses ETV5 (Homo sapiens, UniProt P41161 1-510). The settings on record: protein: recombinant; tags: N-terminal GST; dsDNA, one strand shown. A digest of the protocol:
as §1

For a further assay, the target named is HSF1 (Homo sapiens, UniProt Q00613 1-529). The settings on record: protein: recombinant; tags: N-terminal GST; chain copies: 3; dsDNA, one strand shown. The essentials: as §1
Another assay deals with T2, SPIC (Homo sapiens, UniProt Q8N5J4 1-248).
T2 sequence: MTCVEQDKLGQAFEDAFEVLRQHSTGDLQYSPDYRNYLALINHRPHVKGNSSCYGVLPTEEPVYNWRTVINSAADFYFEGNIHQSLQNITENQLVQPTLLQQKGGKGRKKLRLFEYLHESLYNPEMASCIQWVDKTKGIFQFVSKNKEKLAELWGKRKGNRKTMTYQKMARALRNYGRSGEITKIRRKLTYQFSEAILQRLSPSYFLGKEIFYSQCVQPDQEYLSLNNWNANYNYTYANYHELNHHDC
The settings on record: protein: recombinant; tags: N-terminal GST; dsDNA, one strand shown. A digest of the protocol: as §1

A further assay has as its target ELF4 (Homo sapiens, UniProt Q99607 1-663). The settings on record: protein: recombinant; tags: N-terminal GST; dsDNA, one strand shown. A digest of the protocol: as §1
A further assay deals with T3, ELK4 (Homo sapiens, UniProt P28324-2 1-405).
T3 sequence: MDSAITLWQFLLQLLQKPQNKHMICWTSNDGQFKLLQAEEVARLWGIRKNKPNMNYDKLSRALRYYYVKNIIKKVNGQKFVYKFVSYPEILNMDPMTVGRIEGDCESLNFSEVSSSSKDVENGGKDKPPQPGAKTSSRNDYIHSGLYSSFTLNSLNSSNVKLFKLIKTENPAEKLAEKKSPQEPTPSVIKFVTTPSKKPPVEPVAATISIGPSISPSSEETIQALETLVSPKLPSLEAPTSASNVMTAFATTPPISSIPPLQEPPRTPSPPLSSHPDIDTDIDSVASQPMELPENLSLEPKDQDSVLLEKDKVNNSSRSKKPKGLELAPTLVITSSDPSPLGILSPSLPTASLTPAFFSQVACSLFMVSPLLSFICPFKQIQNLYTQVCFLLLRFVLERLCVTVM
The note with it: protein: recombinant; tags: N-terminal GST; dsDNA, one strand shown. A digest of the protocol:
as §1

A further assay addresses T4, ETV2 (Homo sapiens, UniProt O00321 1-342).
T4 sequence: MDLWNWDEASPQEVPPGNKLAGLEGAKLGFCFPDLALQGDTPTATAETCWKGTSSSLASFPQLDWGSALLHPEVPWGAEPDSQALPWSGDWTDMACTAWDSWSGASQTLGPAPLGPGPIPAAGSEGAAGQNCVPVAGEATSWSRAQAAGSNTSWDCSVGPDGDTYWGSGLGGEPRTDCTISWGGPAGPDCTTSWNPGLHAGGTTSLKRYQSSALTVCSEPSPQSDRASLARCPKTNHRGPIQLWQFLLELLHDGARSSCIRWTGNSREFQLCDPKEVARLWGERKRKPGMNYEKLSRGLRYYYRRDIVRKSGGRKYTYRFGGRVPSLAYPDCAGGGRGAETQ
The note with it: protein: recombinant; tags: N-terminal GST; dsDNA, one strand shown. The essentials:
as §1

Another assay deals with T5, ELF3 (Homo sapiens, UniProt P78545 1-371).
T5 sequence: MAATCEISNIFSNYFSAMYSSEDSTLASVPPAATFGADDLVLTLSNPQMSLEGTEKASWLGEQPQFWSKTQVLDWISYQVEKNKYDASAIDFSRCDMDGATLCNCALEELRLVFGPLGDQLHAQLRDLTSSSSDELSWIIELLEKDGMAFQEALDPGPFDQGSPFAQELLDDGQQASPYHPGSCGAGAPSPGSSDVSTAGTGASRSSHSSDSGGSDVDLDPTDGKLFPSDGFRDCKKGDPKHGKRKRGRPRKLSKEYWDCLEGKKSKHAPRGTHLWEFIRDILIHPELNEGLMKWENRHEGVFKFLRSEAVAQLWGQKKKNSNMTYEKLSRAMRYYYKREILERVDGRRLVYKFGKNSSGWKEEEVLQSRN
The settings on record: protein: recombinant; tags: N-terminal GST; dsDNA, one strand shown. A digest of the protocol:
as §1

In another assay the target is CRX (Homo sapiens, UniProt O43186 1-299). The note with it: protein: recombinant; tags: N-terminal GST; dsDNA, one strand shown. A digest of the protocol:
as §1

The target of another assay is ETV1 (Homo sapiens, UniProt P50549 1-477). The settings on record: protein: recombinant; tags: N-terminal GST; dsDNA, one strand shown. A digest of the protocol:
as §1

A further assay addresses T6, ERF (Homo sapiens, UniProt P50548 1-548).
T6 sequence: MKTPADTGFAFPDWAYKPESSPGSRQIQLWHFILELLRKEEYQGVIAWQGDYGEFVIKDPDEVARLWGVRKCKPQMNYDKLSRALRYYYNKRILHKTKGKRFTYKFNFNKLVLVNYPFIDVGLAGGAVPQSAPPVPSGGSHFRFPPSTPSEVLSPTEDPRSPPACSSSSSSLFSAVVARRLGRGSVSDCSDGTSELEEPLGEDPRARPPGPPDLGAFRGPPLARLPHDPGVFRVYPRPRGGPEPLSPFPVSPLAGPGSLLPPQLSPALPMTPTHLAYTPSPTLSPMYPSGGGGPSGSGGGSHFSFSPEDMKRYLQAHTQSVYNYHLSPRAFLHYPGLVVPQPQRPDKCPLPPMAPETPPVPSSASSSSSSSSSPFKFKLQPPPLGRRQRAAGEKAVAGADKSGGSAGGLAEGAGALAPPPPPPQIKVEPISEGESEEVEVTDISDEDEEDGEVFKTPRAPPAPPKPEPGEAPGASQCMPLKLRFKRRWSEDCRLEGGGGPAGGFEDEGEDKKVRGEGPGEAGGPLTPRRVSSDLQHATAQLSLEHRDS
The settings on record: protein: recombinant; tags: N-terminal GST; dsDNA, one strand shown. The essentials:
as §1

The target in the next assay is T7, ETV3L (Homo sapiens, UniProt Q6ZN32 1-361).
T7 sequence: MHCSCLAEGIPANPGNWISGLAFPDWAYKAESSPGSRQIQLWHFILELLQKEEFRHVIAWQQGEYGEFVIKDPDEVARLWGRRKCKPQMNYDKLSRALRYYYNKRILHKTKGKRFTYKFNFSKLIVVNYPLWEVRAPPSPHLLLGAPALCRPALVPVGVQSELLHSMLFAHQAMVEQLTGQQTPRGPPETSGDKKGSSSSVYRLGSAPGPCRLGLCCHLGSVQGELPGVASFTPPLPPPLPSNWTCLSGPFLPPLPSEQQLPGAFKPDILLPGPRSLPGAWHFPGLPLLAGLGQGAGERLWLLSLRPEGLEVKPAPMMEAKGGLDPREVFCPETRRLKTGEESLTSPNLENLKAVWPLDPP
The note with it: protein: recombinant; tags: N-terminal GST; dsDNA, one strand shown. A digest of the protocol:
as §1

A further assay addresses T8, ETS2 (Homo sapiens, UniProt P15036 1-469).
T8 sequence: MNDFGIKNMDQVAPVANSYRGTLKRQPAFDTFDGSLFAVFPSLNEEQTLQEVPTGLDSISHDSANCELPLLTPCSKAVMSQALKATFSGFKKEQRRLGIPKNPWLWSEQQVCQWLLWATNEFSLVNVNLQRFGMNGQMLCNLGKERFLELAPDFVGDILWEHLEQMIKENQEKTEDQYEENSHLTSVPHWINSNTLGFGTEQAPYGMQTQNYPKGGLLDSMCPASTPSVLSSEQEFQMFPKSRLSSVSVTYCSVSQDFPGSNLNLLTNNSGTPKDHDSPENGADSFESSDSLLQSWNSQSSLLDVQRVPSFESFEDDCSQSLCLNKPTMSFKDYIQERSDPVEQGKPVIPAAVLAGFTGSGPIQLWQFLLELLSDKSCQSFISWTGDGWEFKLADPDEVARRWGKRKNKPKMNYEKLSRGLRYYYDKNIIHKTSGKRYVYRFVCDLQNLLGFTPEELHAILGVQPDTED
The settings on record: protein: recombinant; tags: N-terminal GST; dsDNA, one strand shown. A digest of the protocol:
as §1

In a further assay the target is T9, SPDEF (Homo sapiens, UniProt O95238 1-335).
T9 sequence: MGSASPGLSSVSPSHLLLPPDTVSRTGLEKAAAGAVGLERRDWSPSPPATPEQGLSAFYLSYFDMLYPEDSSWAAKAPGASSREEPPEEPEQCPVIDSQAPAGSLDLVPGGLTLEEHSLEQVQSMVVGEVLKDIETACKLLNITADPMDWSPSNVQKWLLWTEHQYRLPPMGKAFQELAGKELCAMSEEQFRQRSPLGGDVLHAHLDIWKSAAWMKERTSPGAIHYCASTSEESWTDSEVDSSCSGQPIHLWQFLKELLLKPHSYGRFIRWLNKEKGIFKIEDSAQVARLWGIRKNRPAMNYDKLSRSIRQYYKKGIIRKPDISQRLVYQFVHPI
The note with it: protein: recombinant; tags: N-terminal GST; dsDNA, one strand shown. A digest of the protocol:
as §1

Another assay addresses T10, ETV7 (Homo sapiens, UniProt Q9Y603 1-341).
T10 sequence: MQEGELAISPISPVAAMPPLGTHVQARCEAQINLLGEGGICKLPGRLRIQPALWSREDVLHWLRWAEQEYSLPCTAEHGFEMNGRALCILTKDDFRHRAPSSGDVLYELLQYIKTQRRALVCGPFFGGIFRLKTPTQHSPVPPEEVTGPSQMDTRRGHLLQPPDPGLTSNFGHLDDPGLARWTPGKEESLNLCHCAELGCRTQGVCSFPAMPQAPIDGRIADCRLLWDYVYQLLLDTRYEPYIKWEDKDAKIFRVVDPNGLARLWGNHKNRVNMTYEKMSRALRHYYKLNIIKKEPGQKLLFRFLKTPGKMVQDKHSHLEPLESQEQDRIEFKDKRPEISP
The note with it: protein: recombinant; tags: N-terminal GST; dsDNA, one strand shown. A digest of the protocol:
as §1

The target in the next assay is T11, ELF5 (Homo sapiens, UniProt Q9UKW6-2 1-255).
T11 sequence: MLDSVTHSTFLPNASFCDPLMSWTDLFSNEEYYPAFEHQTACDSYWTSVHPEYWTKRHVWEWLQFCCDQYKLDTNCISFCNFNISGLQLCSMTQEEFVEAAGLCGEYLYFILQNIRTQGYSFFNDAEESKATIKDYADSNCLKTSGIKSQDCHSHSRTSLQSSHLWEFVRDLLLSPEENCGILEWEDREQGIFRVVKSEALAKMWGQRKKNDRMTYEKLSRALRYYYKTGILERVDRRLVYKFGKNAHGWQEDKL
The note with it: protein: recombinant; tags: N-terminal GST; dsDNA, one strand shown. The essentials:
as §1

Another assay addresses T12, ETV3 (Homo sapiens, UniProt P41162-2 1-143).
T12 sequence: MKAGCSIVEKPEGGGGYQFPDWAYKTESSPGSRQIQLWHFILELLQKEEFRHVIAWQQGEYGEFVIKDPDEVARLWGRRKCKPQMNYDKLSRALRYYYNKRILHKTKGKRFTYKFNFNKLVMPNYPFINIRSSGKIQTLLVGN
The note with it: protein: recombinant; tags: N-terminal GST; dsDNA, one strand shown. A digest of the protocol: as §1

Another assay has as its target ETV6 (Homo sapiens, UniProt P41212 1-452). The settings on record: protein: recombinant; tags: N-terminal GST; dsDNA, one strand shown. A digest of the protocol:
as §1

Chain of ELF4 (Q99607 whole entry): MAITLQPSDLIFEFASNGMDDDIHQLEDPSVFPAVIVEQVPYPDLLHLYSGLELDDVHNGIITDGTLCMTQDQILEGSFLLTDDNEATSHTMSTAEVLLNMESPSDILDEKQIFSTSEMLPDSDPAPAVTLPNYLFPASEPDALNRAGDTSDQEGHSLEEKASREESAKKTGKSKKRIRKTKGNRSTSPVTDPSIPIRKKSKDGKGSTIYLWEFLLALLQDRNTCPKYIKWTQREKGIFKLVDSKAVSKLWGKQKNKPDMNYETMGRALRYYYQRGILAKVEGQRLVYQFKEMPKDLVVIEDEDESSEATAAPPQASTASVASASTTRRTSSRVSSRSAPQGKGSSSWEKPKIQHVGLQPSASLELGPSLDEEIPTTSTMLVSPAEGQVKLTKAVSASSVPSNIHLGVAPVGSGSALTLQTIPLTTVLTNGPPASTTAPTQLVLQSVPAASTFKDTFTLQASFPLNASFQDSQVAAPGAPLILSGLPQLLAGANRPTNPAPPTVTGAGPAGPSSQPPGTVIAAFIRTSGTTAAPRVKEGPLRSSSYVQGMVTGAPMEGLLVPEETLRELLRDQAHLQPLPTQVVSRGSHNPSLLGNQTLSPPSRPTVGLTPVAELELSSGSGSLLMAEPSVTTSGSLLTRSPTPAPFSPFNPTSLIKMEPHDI
Chain of HSF1 (Q00613 whole entry): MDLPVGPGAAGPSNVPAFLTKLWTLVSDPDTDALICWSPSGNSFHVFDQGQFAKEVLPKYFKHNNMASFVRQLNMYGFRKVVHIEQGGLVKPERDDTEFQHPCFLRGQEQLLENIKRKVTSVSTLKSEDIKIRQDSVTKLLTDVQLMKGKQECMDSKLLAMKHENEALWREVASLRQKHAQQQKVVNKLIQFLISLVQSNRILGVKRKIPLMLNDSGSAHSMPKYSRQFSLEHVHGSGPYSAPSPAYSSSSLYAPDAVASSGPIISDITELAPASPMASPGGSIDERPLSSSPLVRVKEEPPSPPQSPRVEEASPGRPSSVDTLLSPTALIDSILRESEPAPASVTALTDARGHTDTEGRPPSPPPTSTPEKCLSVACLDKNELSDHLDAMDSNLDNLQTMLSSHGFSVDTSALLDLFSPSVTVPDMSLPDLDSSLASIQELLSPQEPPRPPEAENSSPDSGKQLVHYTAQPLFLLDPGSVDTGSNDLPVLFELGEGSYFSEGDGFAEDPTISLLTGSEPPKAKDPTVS
Chain of ETV5 (P41161 whole entry): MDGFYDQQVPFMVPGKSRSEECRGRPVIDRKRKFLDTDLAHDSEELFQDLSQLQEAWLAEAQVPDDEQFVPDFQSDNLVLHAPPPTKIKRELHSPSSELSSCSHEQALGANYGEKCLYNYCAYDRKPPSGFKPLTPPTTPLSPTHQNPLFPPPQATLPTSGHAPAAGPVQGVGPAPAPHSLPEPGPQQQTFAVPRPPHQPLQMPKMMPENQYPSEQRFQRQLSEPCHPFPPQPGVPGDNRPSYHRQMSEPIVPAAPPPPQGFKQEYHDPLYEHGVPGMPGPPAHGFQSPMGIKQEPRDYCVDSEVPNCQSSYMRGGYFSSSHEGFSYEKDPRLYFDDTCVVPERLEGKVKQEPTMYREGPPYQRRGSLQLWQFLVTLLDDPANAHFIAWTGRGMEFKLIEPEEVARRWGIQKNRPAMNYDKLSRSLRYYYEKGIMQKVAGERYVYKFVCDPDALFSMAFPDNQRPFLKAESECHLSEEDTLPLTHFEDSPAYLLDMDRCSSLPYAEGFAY
Chain of ETV6 (P41212 whole entry): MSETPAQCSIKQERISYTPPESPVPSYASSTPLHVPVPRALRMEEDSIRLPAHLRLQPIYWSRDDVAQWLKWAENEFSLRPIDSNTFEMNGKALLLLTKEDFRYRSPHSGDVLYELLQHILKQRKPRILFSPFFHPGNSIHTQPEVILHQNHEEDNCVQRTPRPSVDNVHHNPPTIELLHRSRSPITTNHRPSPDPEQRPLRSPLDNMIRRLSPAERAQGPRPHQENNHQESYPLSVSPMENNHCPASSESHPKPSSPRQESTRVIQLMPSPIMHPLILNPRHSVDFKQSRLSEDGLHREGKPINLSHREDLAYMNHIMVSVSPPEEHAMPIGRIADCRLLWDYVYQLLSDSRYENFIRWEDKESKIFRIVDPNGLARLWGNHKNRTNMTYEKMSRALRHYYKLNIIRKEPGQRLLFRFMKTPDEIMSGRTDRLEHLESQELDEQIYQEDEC
Chain of ETV1 (P50549 whole entry): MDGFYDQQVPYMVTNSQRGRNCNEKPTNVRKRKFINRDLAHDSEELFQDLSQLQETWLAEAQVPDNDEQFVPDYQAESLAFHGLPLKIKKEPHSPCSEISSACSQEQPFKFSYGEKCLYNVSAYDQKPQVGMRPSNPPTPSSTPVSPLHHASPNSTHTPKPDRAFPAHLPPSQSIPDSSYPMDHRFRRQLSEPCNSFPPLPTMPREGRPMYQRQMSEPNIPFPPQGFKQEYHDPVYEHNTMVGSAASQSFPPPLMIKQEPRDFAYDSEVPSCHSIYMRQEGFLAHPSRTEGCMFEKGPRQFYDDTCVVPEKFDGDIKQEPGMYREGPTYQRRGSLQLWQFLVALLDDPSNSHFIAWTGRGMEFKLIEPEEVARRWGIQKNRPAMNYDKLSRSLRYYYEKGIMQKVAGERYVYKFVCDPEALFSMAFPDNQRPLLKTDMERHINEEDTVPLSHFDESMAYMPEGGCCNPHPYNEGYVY
Chain of CRX (O43186 whole entry): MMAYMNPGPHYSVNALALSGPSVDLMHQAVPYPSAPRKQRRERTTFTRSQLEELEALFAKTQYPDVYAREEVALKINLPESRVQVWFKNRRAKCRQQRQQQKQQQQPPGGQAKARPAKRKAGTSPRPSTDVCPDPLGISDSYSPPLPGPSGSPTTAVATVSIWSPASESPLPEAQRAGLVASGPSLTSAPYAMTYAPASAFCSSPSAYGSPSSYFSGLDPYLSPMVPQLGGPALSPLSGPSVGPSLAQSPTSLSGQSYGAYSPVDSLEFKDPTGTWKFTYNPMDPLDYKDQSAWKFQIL

Turning to CTTGGG, the binding signal with FEV was 1.23 fold enrichment (6-mer frequency, TF over GST control); with ETV5, 1.26 fold enrichment (6-mer frequency, TF over GST control); in the assay with HSF1, 1.12 fold enrichment (6-mer frequency, TF over GST control); with SPIC, 1.31 fold enrichment (6-mer frequency, TF over GST control); with ELF4, 1.21 fold enrichment (6-mer frequency, TF over GST control); in the assay with ELK4, 1.32 fold enrichment (6-mer frequency, TF over GST control). The binding signal with ETV2 is 1.15 fold enrichment (6-mer frequency, TF over GST control); in the assay with ELF3, 1.23 fold enrichment (6-mer frequency, TF over GST control); in the assay with CRX, 1.13 fold enrichment (6-mer frequency, TF over GST control); in the assay with ETV1 it was 1.38 fold enrichment (6-mer frequency, TF over GST control); in the assay with ERF, 1.47 fold enrichment (6-mer frequency, TF over GST control); in the assay with ETV3L, 1.26 fold enrichment (6-mer frequency, TF over GST control). Further, the binding signal with ETS2 was 1.28 fold enrichment (6-mer frequency, TF over GST control); in the assay with SPDEF, 1.21 fold enrichment (6-mer frequency, TF over GST control); in the assay with ETV7, 1.3 fold enrichment (6-mer frequency, TF over GST control); in the assay with ELF5, 1.19 fold enrichment (6-mer frequency, TF over GST control); in the assay with ETV3, 1.26 fold enrichment (6-mer frequency, TF over GST control); with ETV6, 1.23 fold enrichment (6-mer frequency, TF over GST control).

Source of the values: publication PMC7862700, “An all-to-all approach to the identification of sequence-specific readers for epigenetic DNA modifications on cytosine”.
